# High-throughput results: PubChem, National Center for Advancing Translational Sciences (NCATS)
# HT1080NT lethal – qHTS for induction of synthetic lethality in tumor cells producing 2HG: qHTS for the HT-1080-NT fibrosarcoma cell line; HT-1080-NT fibrosarcoma viability, CellTiter-Glo ATP luminescence, 48 h; Potency, µM (highest dose often 46.1 µM), for inactives: at the top dose activity, negative = less viability, actives largely listed as cytotoxic; hit rate 1.6% among 360,000; AID 686970, 2013;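 also: NT is the 2HG producing partner of a matched IDH1 knockdown line; potency is read from the fitted curve at half-maximal effect; 0% = DMSO-treated cells and -100% = media-only wells without cells; nearly all actives have a fitted effect of over 55% in size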
#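 HT-1080-NT; 750 cells/well; 5% FBS RPMI; 48 h compound, 37 degrees C; CellTiter-Glo luminescence; curve fitting and curve-class assignment.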
# HT1080 IDH1KD tx – qHTS for induction of synthetic lethality in tumor cells producing 2HG: qHTS for the HT-1080-IDH1KD cell line; HT-1080 IDH1 knockdown viability, ATP luminescence, 48 h; Potency, µM (doses to about 46.1 µM), inactives show at the highest dose activity, negative = toxicity, actives largely listed as cytotoxic; hit rate 2% among 360,000;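 also: potency is read from the fitted curve at half-maximal effect; 0% = DMSO wells and -100% = cell-free medium wells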
#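 % activity derives from luminescence (CellTiter-Glo), normalised to DMSO and no-cell wells. HT-1080-IDH1KD cells, 750/well, had 48 h compound exposure at 37 °C.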
# TDP1 cell CPT – qHTS for Inhibitors of human tyrosyl-DNA phosphodiesterase 1 (TDP1): qHTS in cells in presence of CPT. Potency, µM (doses to about 46.2 µM), for the others: top-dose activity change, negative = growth inhibition, usual class: inhibitors. hit rate 12% among 420,000. chicken DT40 Tdp1-/-;hTDP1 cells + 20 nM CPT, ATP luminescence, 48 h; also: potency is read from the fitted curve at half-maximal effect; nearly all actives have a fitted effect of over 55% in size
#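 Cell growth measured by CellTiter-Glo luminescence after a minimum 48 h, 37 C compound exposure with 20 nM CPT in Tdp1-knockout DT40 cells stably expressing hTDP1, seeded 400/well; qHTS titration format.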
# IL1B secr inh – qHTS for Inhibitors of Inflammasome Signaling: IL-1-beta AlphaLISA Primary Screen; THP-1 LPS/ATP IL-1B secretion, AlphaLISA, 16 h; active compounds read low; activity change, % at 57.5 µM; hit rate 4.7% among 360,000; in the data active = activity change below about -50%; inconclusive = mostly about -30% to -49%
#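 Secreted IL-1B measured by AlphaLISA bead assay after 16 h compound exposure of THP-1 cells; compounds (final up to 57.5 uM) added 1 h before LPS (250 ng/mL) and ATP (1.25 mM) stimulation; lower signal means less secretion.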
# DT40 TDP1 no CPT – qHTS for Inhibitors of human tyrosyl-DNA phosphodiesterase 1 (TDP1): qHTS in cells in absence of CPT. AID 686978, 2013. Potency, µM (titrated, usually from 46.2 µM), for inactives: at the top dose activity change, negative = growth inhibition, hits mostly inhibitors. DT40 Tdp1-/- hTDP1 cells, no CPT, ATP luminescence, 48 h. hit rate 15% among 420,000; also: potency is read from the fitted curve at half-maximal effect; nearly all actives have a fitted effect of over 55% in size
#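 No-CPT arm: Tdp1-/-;hTDP1 DT40 cells (400/well) plus compounds, incubated ≥48 hr at 37 °C. Readout CellTiter-Glo luminescence.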
# The depositor's hits bear a star; ? = inconclusive; . = no result given. Only some compounds are listed: those with a hit (about 19% of all), similar ones and a draw of the others. Unless noted, calls follow the shape of the dose curve; as a rule, active = well fitted curve in the direction sought with a large enough effect; inconclusive = small, poorly fitted or top-dose-only effect, or another doubt; inactive = no such curve, though single readings can be large; an effect the other way counts as inactive or inconclusive. Unless noted, % is scaled to controls: 0 for no effect and ±100 for the full control effect.
SMILES,HT1080NT lethal,HT1080 IDH1KD tx,TDP1 cell CPT,IL1B secr inh,DT40 TDP1 no CPT
O=c1c2c3c(sc2nc(NCCO)n1-c1ccccc1)CCCC3,?,?,6.51µM*,9.0,11.6µM*
c1ccc(-c2ccccc2OCCCN2CCCCC2)cc1,-7.6%,-14.8%,16.4µM*,-15.4,14.6µM*
COc1cc(C2Nc3cccc4cccc(c34)N2)cc(OC)c1O,?,?,18.4µM*,-90.2*,?
CN(CC1CCCO1)S(=O)(=O)c1ccc(C(=O)Nc2nnc(-c3ccccc3)o2)cc1 (centres undefined),?,?,18.4µM*,100.1,8.2µM*
COc1ccc(-n2c(=O)c(CCc3ccccc3)nc3cnc(N4CCN(C)CC4)nc32)cc1,.,.,-10.0%,.,-24.8%
O=C1CCCCC(=O)[C@H](OC(=O)c2ccccc2)C[C@H](c2ccccc2)O1,-5.3%,-3.6%,-12.1%,33.1,?
Cn1c(=O)c2ccccc2n(Cc2cccc(F)c2)c1=O,-8.5%,-14.5%,?,-7.6,?
CCN(CC)CCn1c2ccccc2c2cnc(N=CN(C)C)c(C#N)c21,?,?,16.4µM*,.,16.4µM*
COc1ccc(-c2csc(C(C)(O)c3cccnc3)n2)cn1 (centres undefined),15.3%,1.4%,?,48.8,-27.0%
COc1ccccc1N(CC(O)Cn1ccnc1C)S(=O)(=O)c1ccc(C)cc1 (centres undefined),-0.6%,-1.8%,-14.8%,-2.3,?
COc1ccccc1N1CCN(C(=O)CSc2nc3ccccc3nc2Cc2ccc(C)cc2)CC1,.,.,16.4µM*,.,?
Cc1oc(-c2ccccc2)nc1C(=O)N1CCN(c2ccc(F)cc2)CC1,1.7%,-1.9%,?,23.3,?
CC(C)CC(NC(=O)CC12CC3CC(CC(C3)C1)C2)C(=O)NC1=NCCS1 (centres undefined),-13.5%,-14.3%,?,-3.8,25.9µM*
CC1CCN(C(=O)c2[nH]cnc2C(=O)N2CCN(c3ccccc3)CC2)CC1,2.7%,16.2%,-15.2%,16.0,-14.4%
CC(C)OC(=S)N/C(=N\S(=O)(=O)c1ccccc1)c1ccccc1,7.08µM*,8.91µM*,7.0%,11.2,-0.7%
O=C(c1ccco1)N1CCC2(CCN(Cc3ccncc3)CC2)CC1,.,.,-4.1%,.,-11.1%
COc1ccccc1CN(C(=O)CCl)C(C(=O)NC1CCCCC1)c1ccncc1 (centres undefined),6.7%,4.3%,16.9%,5.2,3.4%
COc1ccccc1CNc1nc(NCCN2CCNC2=O)c2sccc2n1,-5.7%,-7.0%,18.4µM*,40.8,?
O=C(CN1C(=O)NC2(CCOc3ccccc32)C1=O)Nc1ccc2c(c1)OCCO2 (centres undefined),-9.7%,-7.9%,-20.6%,-25.6,-15.4%
NC1=NC2(CCCC2)N=C(Nc2ccccc2)N1,4.8%,27.1%,3.7%,-5.1,-1.6%
COc1cc(OC)c(/C=C2\SC(=O)N(CC(=O)Nc3ccccc3F)C2=O)c(OC)c1,-1.5%,1.1%,?,-6.8,20.6µM*
COc1ccc(N(CC(=O)NCCSc2ccccn2)S(=O)(=O)c2ccccc2)cc1Cl,-3.2%,-12.4%,16.4µM*,-7.1,?
Cc1cnc(NS(=O)(=O)c2ccc(N)cc2)nc1-c1ccccc1O,-5.7%,-4.7%,0.4%,-26.7,11.7%
CSc1nc2sc3c(c2c(=O)n1-c1ccc(C)cc1)CCCC3,.,.,?,.,8.2µM*
COc1ccc(CCN(C)C(=O)C2CCCN(C3CCN(Cc4ccccc4)CC3)C2)cc1OC (centres undefined),-8.9%,-2.3%,?,-10.8,-27.6%
CN(Cc1ccccc1)C(=O)c1ccc(NC(=O)Cc2ccc(NC(=O)C3CCN(C(=O)C4CCCC4)CC3)cc2)cc1,-12.9%,-10.8%,?,20.5,?
COc1ccc(-c2cnc3c(NC(C)=O)cc(-c4ccsc4)cn23)cc1OC,-23.3%,-28.3%,16.4µM*,?,20.6µM*
